Screens: PubChem, National Center for Advancing Translational Sciences (NCATS)
Sampled rows, rich in hits. Any-hit rate of the full collection: about 3.2%.
p53 reactivation: mutant p53 re-activation in reporter cells. Potency, µM (highest dose often 92.2 µM), for the others: at the highest dose activity change, positive = activation, hits mostly activators. 320,000 tested, 0.063% active. H1299 p53-A138V BP100-luciferase reporter, luminescence, 24 h; note: potency is the fitted concentration of half-maximal effect; % of control where 0% means no effect; nearly all actives have a fitted effect of over 45% in size
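H1299 (p53-null), stable ts p53-A138V + BP100-Luc; 1000 cells/well, Opti-MEM/10% FBS; cpd 4 pt, 1:5; 24 h, 37 deg C, 5% CO2; detection reagent 10 min RT; luminescence.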
Nrf2 block: blocks Nrf2 signaling; A549 ARE-Fluc reporter, luciferase luminescence, 18-24 h; Potency, µM (series often up to 46 µM), without a hit: at the highest dose activity change, negative = inhibition, most hits filed as inhibitors; 360,000 tested, 2.1% active; AID 504444; note: potency is the fitted concentration of half-maximal effect; % is set by controls: 0 for no effect and ±100 for the full control effect; nearly all actives have a fitted effect of over 60% in size
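A549 ARE_Fluc cells (5000/well, 5% FBS OPTI-MEM) pre-incubated 2 h, then treated with compounds 18-24 h at 37C/5% CO2 in concentration-response. CellTiter-Fluor viability read first; BugLite luciferase luminescence after 15 min at room temperature gives Nrf2 activity.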
IL-2 act: activates IL-2 in a cell-based reporter assay. 360,000 tested, 0.065% active. activation, % (series mostly up to about 46 µM). IL-2 activation reporter assay, cell-based qHTS; stimulated with anti-CD3/CD4/CD28 beads; in transgenic mouse T cells; in the data active = activation above about 50%; inconclusive = mostly about 30% to 49%; note: 0% is about no effect
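Screening format: compound pinned onto unstimulated transgenic mouse T cells, 60 min incubation, then anti-CD3/anti-CD4/anti-CD28 bead stimulation for 18 hours at 37 degrees C, followed by EGFP and DsRed detection.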
BRCA1 expr act: activators of BRCA1 expression | MCF7-BRCA1-FFLuc reporter, luminescence, 48 h; response scale: scaled: vehicle 0%, 10 µM genistein 100% | Potency, µM (top dose mostly 46.1 µM), for inactives: at the top dose activation, hits mostly activators | 380,000 tested, 1.1% active | AID 624202; note: potency is the fitted concentration of half-maximal effect; nearly all actives have a fitted effect of over 80% in size
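Quantitative HTS in MCF7 cells stably reporting BRCA1 expression via firefly luciferase. Compound treatment lasts 48 h at 37 °C in phenol-red free MEM. Activation is expressed relative to genistein at 10 microM and DMSO.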
A549 viability: kills or reduces viability of A549 cells in Nrf2 counter-screen | A549 ARE-Fluc cells, CellTiter-Fluor viability, 18-24 h | Potency, µM (doses to about 46 µM), for inactives: at the top dose activity change, negative = cytotoxicity, hits mostly inhibitors | 390,000 tested, 0.16% active; note: potency is the fitted concentration of half-maximal effect; % is set by controls: 0 for no effect and ±100 for the full control effect
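A549 ARE-Fluc cells in 5% FBS OPTI-MEM, 5000 cells/well, rested 2 h then exposed to compounds in concentration-response for 18-24 h at 37 °C. Viability by CellTiter-Fluor fluorescence (Ex 405/Em 525) after 30 min; luciferase luminescence (BugLite, 15 min, RT) read afterwards.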
Nrf2 activator: Nrf2 pathway activation; AREc32 ARE-luciferase reporter (MCF7-derived line), luminescence, 24 h; Potency, µM (titrated, usually from 46.1 µM), for the others: at the highest dose activation, most hits filed as activators; 410,000 tested, 0.31% active; AID 624171; note: potency is the fitted concentration of half-maximal effect; % of control where 0% means no effect; nearly all actives have a fitted effect of over 65% in size
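ARE activation measured as luciferase luminescence (Steady-Glo, 30 min RT) in AREc32_Fluc cells after 24 hr compound exposure at 37 deg C, 5% CO2; cells seeded overnight at 1000/well in OPTI-MEM, 5% FBS.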
The depositor's hits bear a star; ? = inconclusive; . = no result given. Unless noted, calls come from the whole dose curve; as a rule, active = well fitted curve in the direction sought with a large enough effect; inconclusive = small, poorly fitted or top-dose-only effect, or another doubt; inactive = no such curve, though single readings can be large; an effect the other way counts as inactive or inconclusive.

SMILES	p53 reactivation	Nrf2 block	IL-2 act	BRCA1 expr act	A549 viability	Nrf2 activator
COC(=O)N1CCCc2cc(S(=O)(=O)NCc3ccccc3)ccc21	.	23.1µM*	.	2.8%	-8.5%	2.9%
CC1=NN(c2ccccc2)C(=O)/C1=C/C=C/c1ccccc1	-25.5%	3.5%	0.2	-47.8%	6.2%	11.2µM*
O=C1Nc2ccccc2-n2nnnc2C1N1CCN(C(=O)c2ccco2)CC1 (centres undefined)	.	.	-0.5	.	.	.
CN(C)CCCNc1c2ccccc2nc2ccccc12	?	8.2µM*	-3.1	-94.5%	8.2µM*	-1.2%
COc1cc(C(=S)N2CCN(C)CC2)ccc1OCC(=O)NCc1ccccc1	-2.7%	0.3%	-0.3	-12.7%	-3.8%	-0.3%
FC(F)(F)c1cccc(-c2nc(-c3ccncc3)no2)c1	25.6%	?	-2.0	-3.4%	-0.5%	11.2µM*
O=C(N/N=C/c1c(F)cccc1Cl)c1cc(C2CC2)[nH]n1	?	?	0.1	11.2µM*	2.5%	4.5%
CC(C)(C)OC(=O)N1CCC(c2c(C(=O)NCCN3CCOCC3)cnn2-c2cccc(F)c2)CC1	.	4.5%	.	.	15.5%	-0.7%
CCOc1cc(C)nc(NCCc2ccc(OC)c(OC)c2)n1	-4.6%	25.9µM*	-2.0	0.0%	4.5%	0.3%
O=C(N=Nc1c(O)[nH]c2ccc(Br)cc12)c1ccco1	.	.	-4.0	5.4%	.	5.01µM*
CCOc1cc(C)cc2oc(=O)cc(-c3ccccc3)c12	-2.8%	?	-0.5	0.9%	-2.0%	-0.6%
Cn1cc(S(=O)(=O)N2CCc3ccccc32)cc1C(=O)Nc1ccc(C(F)(F)F)cc1	.	?	.	.	?	0.4%
COC(=O)c1c(-c2cc(C)ccc2C)csc1NC(=O)C1CC=CCC1C(=O)O (centres undefined)	16.1%	-13.6%	-3.0	-5.4%	0.6%	0.0%
Cc1noc(C)c1-c1ccc2ncnc(NC3CCCc4ccccc43)c2c1 (centres undefined)	.	?	.	.	5.2%	.
CCOC(=O)c1sc(-c2ccc(Br)cc2)cc1N	9.7%	?	-1.0	7.08µM*	-2.5%	3.5%
N#Cc1cc(C(=O)c2cc(F)ccc2O)cn(-c2nccs2)c1=O	8.7%	17.2%	-1.3	-54.6%	3.0%	8.0%
CCCn1c(=O)sc2cc(NC(=O)c3ccc(OC)c(Br)c3)ccc21	.	16.4µM*	.	-60.2%	-12.9%	3.4%
COc1ccc2c(c1)sc1nc(-c3ccccc3)cn12	-13.4%	18.4µM*	-5.8	?	-6.1%	-2.5%
CCN(N=O)c1ccc(/C=C2\C=Cc3ccccc32)cc1	.	.	.	14.8%	.	.
Cc1ccc(Nc2ncccc2C(=O)O)cc1C	28.9%	?	-0.1	?	0.6%	6.2%
C=CCNc1nc(N)c([N+](=O)[O-])c(Nc2ccccc2OC)n1	-0.5%	20.6µM*	-3.6	-17.0%	-19.4%	1.8%
CC(=O)Nc1ccc(C(=O)OCCc2ccccc2)cc1	?	6.4%	-0.1	5.01µM*	-12.8%	3.7%
COc1cccc(C(=O)Nc2ccccc2OCc2cc(=O)n3ccccc3n2)c1	.	.	.	.	-8.2%	7.6%
CC(C)N(C(=O)[C@H]1CC(CC(=O)NCc2ccco2)C(=O)N2CCc3c([nH]c4ccccc34)[C@]12C)C(C)C (some centres undefined)	-0.9%	10.4%	0.6	-26.5%	-1.7%	0.3%
COc1cc(OC)c(Nc2nc3ccc(C)cc3n3nnnc23)cc1Cl	.	?	.	.	1.7%	5.7%
SMILES	p53 reactivation	Nrf2 block	IL-2 act	BRCA1 expr act	A549 viability	Nrf2 activator
Cc1ccc(-c2cn3c(n2)sc2cc(C(=O)NCCC4=CCCCC4)ccc23)c(C)c1	.	-11.1%	.	.	10.4%	1.0%
CCOC(=O)C1Nc2c(F)cc(C)cc2C2c3ccccc3CC12 (centres undefined)	.	-13.9%	-0.5	-25.6%	13.3%	11.2µM*
COc1ccc(-n2nc3ccc(NC(=O)c4cccc(OCCC(C)C)c4)cc3n2)cc1	.	-12.4%	.	.	-0.5%	-0.7%
O=C(Nc1nccs1)C1CCN(S(=O)(=O)c2c(Cl)cccc2Cl)CC1	-4.0%	16.4µM*	-0.8	-29.8%	-12.0%	-0.3%
O=C(CSc1nc2c(c(=O)[nH]1)CCC2)Nc1ccccc1C(F)(F)F	.	-24.0%	.	.	-5.3%	0.0%
O=C(c1ccco1)c1cn(CCOc2ccc(F)cc2)c2ccccc12	.	23.1µM*	.	.	-26.9%	3.8%
Cc1ccc(COc2ccc3c(c2)OCO3)cc1	?	?	3.3	?	-3.1%	0.6%
O=C1CN(C(=O)COc2ccc([N+](=O)[O-])cc2Cl)c2ccccc2N1	-1.0%	21.2%	0.4	11.2µM*	2.8%	2.0%
CCCSCCCNC(=O)c1ccc2c(c1)sc1nc(-c3ccc(OCC)cc3)cn12	.	2.9%	.	.	-1.4%	3.0%
CSc1nnc(-c2ccco2)c(-c2ccco2)n1	?	-1.9%	0.5	-34.8%	-9.9%	7.94µM*
O=c1c2c3c(sc2nc2n1CCCC2)CCCCC3	?	?	0.1	?	-3.9%	2.5%
O=C(CC(Nc1ccccc1)C(=O)O)c1ccccc1 (centres undefined)	?	?	-0.9	11.2µM*	-5.4%	?
Cc1ccc(C)c(NC(=O)CCCn2c(C)c3cnn(-c4ccccc4)c(=O)c3c2C)c1	.	-4.3%	.	-8.6%	4.2%	6.9%
COCc1cc(=O)[nH]c(Nc2nc3ccc(C)cc3o2)n1	?	?	0.2	-21.7%	?	12.6µM*
CCN(CC)CCN(C(=O)c1ccco1)c1nc2c(C)cccc2s1	.	11.1%	.	.	?	?
Clc1ccc(SCc2cn3cccnc3n2)cc1	?	2.0%	-1.1	78.3%	1.9%	-0.2%
CCc1ccc(OCCCSc2nc(-c3ccc(C(C)(C)C)cc3)nc3cc(=O)[nH]n23)cc1	.	?	.	.	-15.0%	5.0%
Cc1cccc(COc2ncnc3nc[nH]c23)c1	12.7%	10.7%	-3.9	10µM*	-0.8%	5.8%
CC(C)c1ccc(CNc2nc(-c3ccco3)nn2S(=O)(=O)c2ccc3ccccc3c2)cc1	.	12.9%	.	.	4.0%	2.5%
